# Data: PubChem BioAssay (Tox21)
# “And” between values parts separate entries of the source, which are not always exact repeats. Equal values may be shown once. Where a structure was tested more than once in an assay, its records may differ in their call. The source made the active and inactive calls. Where a call stands in place of a potency, no number is given. Unless noted, calls follow the shape of the dose curve; as a rule, active = well fitted curve in the direction sought with a large enough effect in the repeat runs; inconclusive = weak or mixed curves; inactive = no such curve, though single readings can be large; an effect the other way counts as inactive or inconclusive.
# Assays:
# [1] = system: thyroid hormone receptor (rat, GH3 cells); assay: qHTS assay to identify small molecule agonists of the thyroid receptor (TR) signaling pathway (AID 743066; calls by dose curve)
# [2] = molecular target: Estrogen receptor (Homo sapiens) (UniProt P03372); assay: qHTS assay to identify small molecule antagonists of the estrogen receptor alpha (ER-alpha) signaling pathway (AID 743069; active = well fitted curve in the direction sought with a large enough effect in the signal ratio in the repeat runs, not every such curve was filed as active; inconclusive = weak or mixed curves, or effect the other way; inactive = no such curve, though single readings can be large or run the other way; the % refers to the signal ratio; also: potency is read from the fitted curve at half-maximal effect)
# Estrogen receptor (Homo sapiens), sequence (P03372 whole entry, looked up): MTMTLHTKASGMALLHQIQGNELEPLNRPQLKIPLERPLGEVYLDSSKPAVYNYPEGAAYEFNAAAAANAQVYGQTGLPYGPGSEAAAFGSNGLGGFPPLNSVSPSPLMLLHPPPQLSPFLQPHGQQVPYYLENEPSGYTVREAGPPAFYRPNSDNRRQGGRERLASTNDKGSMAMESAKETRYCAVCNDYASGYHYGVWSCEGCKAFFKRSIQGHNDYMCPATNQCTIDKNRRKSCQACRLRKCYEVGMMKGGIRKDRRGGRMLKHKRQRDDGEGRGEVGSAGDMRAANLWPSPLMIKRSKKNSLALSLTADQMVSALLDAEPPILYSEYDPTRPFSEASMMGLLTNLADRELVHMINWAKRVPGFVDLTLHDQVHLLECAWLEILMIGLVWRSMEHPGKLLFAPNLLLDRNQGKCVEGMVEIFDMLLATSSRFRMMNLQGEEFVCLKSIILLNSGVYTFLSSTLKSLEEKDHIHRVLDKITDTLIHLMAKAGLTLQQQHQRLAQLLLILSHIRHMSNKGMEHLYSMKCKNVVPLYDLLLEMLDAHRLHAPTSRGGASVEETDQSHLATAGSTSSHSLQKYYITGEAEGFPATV
# How it was run: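 Reporter cells (ER-alpha-bla, HEK293 background) are conditioned overnight in stripped-serum medium (2% charcoal-stripped FBS). Compound and 17beta-estradiol exposure runs 18 hr at 37C, 5% CO2.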
# [3] = qHTS assay to identify small molecule antagonists of the estrogen receptor alpha (ER-alpha) signaling pathway - cell viability counter screen (AID 743074; calls by dose curve;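 also: HEK293 cells carrying ER-alpha-UAS-bla reporter stimulated with 17beta-estradiol; nearly all actives have a fitted effect of over 45% in size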; also: potency is read from the fitted curve at half-maximal effect)
# [4] = molecular target: Estrogen receptor (Homo sapiens) (UniProt P03372); assay: qHTS assay to identify small molecule agonists of the estrogen receptor alpha (ER-alpha) signaling pathway (AID 743075; calls by dose curve;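 also: HEK293 GripTite cells with ER-alpha and UAS-driven beta-lactamase reporter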)
# [5] = molecular target: Estrogen receptor (Homo sapiens) (UniProt P03372); assay: qHTS assay to identify small molecule agonists of the estrogen receptor alpha (ER-alpha) signaling pathway using the BG1 cell line (AID 743079); also: nearly all actives have a fitted effect of over 20% in size; also: potency is read from the fitted curve at half-maximal effect
# [6] = qHTS assay to identify small molecule antagonists of the estrogen receptor alpha (ER-alpha) signaling pathway using the BG1 cell line - cell viability counter screen (AID 743081);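 also: compound given together with 17beta-estradiol as the ER stimulus; nearly all actives have a fitted effect of over 45% in size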; also: potency is read from the fitted curve at half-maximal effect
# Aromatase (Homo sapiens) = Aromatase (Homo sapiens) (UniProt P11511); assay: qHTS assay to identify aromatase inhibitors (AID 743083); also: nearly all actives have a fitted effect of over 55% in size; also: potency is read from the fitted curve at half-maximal effect
# Aromatase (Homo sapiens), sequence (P11511 whole entry, looked up): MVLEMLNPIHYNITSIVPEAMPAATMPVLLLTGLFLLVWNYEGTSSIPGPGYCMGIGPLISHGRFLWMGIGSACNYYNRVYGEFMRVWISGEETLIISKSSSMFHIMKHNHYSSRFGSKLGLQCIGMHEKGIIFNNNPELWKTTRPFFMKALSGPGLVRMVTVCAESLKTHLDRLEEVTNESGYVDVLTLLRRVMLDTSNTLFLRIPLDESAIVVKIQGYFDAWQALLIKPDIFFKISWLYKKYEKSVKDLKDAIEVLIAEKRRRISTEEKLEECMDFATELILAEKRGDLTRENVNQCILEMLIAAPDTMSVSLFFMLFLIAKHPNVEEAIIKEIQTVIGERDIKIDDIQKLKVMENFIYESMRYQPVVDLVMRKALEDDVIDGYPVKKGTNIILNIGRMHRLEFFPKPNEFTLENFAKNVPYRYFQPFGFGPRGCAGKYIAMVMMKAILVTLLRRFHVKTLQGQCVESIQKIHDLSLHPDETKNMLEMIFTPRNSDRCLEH
# [7] = qHTS assay to identify small molecule antagonists of the thyroid receptor (TR) signaling pathway (AID 743065); also: nearly all actives have a fitted effect of over 55% in size; also: potency is read from the fitted curve at half-maximal effect
# How it was run: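 GH3.TRE-Luc rat pituitary cells (two TREs driving luciferase) were dosed with compound, then stimulated with 1 nM T3 (final) for 23.5 h at 37 C. ONE-Glo luminescence was the read-out, with CellTiter-Fluor fluorescence as the cytotoxicity counter-screen.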
# [8] = qHTS assay to identify small molecule antagonists of the estrogen receptor alpha (ER-alpha) signaling pathway using the BG1 cell line (AID 743080; calls by dose curve;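 also: BG1 cells stimulated with 17beta-estradiol alongside compound; nearly all actives have a fitted effect of over 25% in size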; also: potency is read from the fitted curve at half-maximal effect)
# How it was run: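 Seeding, 24 h rest, compound transfer from DMSO, 17beta-estradiol addition, 21.5 h incubation, CellTiter-Fluor (30 min, 37 C), then ONE-Glo (30 min, room temperature): this sequence was run on BG1-Luc-4E2 reporter cells.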
SMILES,Potency [1],Potency [2],Potency [3],Potency [4],Potency [5],Potency [6],Potency (Aromatase (Homo sapiens)),Potency [7],Potency [8]
CN1C[C@H](C(=O)N[C@]2(C)O[C@@]3(O)[C@@H]4CCCN4C(=O)[C@H](Cc4ccccc4)N3C2=O)C=C2c3cccc4[nH]cc(c34)C[C@H]21,inactive,61.9 µM [cytotoxic] (active) and inactive,inactive,inactive,inactive,16.8 µM (active) and 27.4 µM (active),inactive,–,–
COC1=CC(=O)O[C@@H](/C=C/c2ccc3c(c2)OCO3)C1,inactive,–,–,–,–,inactive,inactive,58.5 nM (active),–
O=C(O)C(O)C(O)C(=O)O (configuration not stated),inactive,inactive,inactive,inactive,inactive,inactive,inactive,–,inactive
O=C(O)c1cc(I)cc(I)c1I,inactive,inactive,inactive,inactive,inactive,inactive,inactive,–,inactive
C[N+]1(CCF)[C@@H]2CC[C@H]1CC(OC(=O)C(O)(c1ccccc1)c1ccccc1)C2 (some centres not stated),inactive,–,–,–,15 µM (active),inactive,inactive,inactive,–
C=CCN1C[C@H](C)N([C@H](c2ccc(C(=O)N(CC)CC)cc2)c2cccc(OC)c2)C[C@H]1C,inactive,inactive,inactive,inactive,inactive,inactive,inactive,–,inactive
NCCc1cc(O)c(O)cc1O,inactive,inactive,inactive,inactive,inactive,inactive,inactive,–,inactive
CCSCc1ccccc1OC(=O)NC,inactive,inactive,inactive,inactive,inactive,inactive,inactive,–,inactive
c1ccc2c(c1)-c1cccc3cccc-2c13,inactive,–,inactive,–,–,inactive,inactive,–,–
N#CC1(N=NC2(C#N)CCCCC2)CCCCC1,inactive,–,inactive,–,–,inactive,inactive,inactive,–
CCCSP(=S)(OCC)Oc1ccc(SC)cc1 (configuration not stated),inactive,inactive,inactive,inactive,inactive,inactive,inactive,–,–
O=[N+]([O-])/C=C/c1ccccc1,inactive,–,inactive,–,–,inactive,27.8 µM (active),12.4 µM (active) and 7.7 µM (active),–
C=CC(C)(CCC=C(C)C)OC(=O)c1ccccc1N (configuration not stated),inactive,–,inactive,–,–,inactive,inactive,–,–
CC(=O)NNc1ccccc1,inactive,–,inactive,–,–,inactive,inactive,4820 nM (active),–
C=CC(=O)OCC,inactive,inactive,inactive,inactive,inactive,inactive,inactive,–,inactive
CC[N+]1(C)CCCC(OC(=O)C(O)(c2ccccc2)c2ccccc2)C1 (configuration not stated),inactive,–,inactive,–,–,inactive,inactive,inactive,–
[Cl-].[Cl-].[Hg+2],–,–,24.4 µM (active),–,–,54.2 µM (active) and inactive,13.3 µM (active) and 1.36 µM (active) and 15.4 µM (active),–,–
Nc1cc(Cl)cc(C(=O)O)c1Cl,inactive,–,inactive,–,–,inactive,inactive,inactive,–
NNCCO,inactive,inactive,inactive,inactive,–,inactive,inactive,–,–
CCOc1cccc(C2(N3CCN(c4ccccc4)CC3)CCC(C)CC2)c1 (configuration not stated),inactive,inactive,–,inactive,inactive,inactive,inactive,–,–
O=S(=O)(c1ccccc1)c1ccccc1,inactive,–,inactive,–,–,inactive,inactive,inactive,–
C[Si](Cn1cncn1)(c1ccc(F)cc1)c1ccc(F)cc1,inactive,–,inactive,–,–,inactive,316 nM (active) and 545 nM (active),28.2 µM (active) and 54.5 µM (active),–
C1CS1,inactive,inactive,inactive,inactive,inactive,inactive,inactive,–,–
CCCCNC(=O)OCC#CI,inactive,–,–,inactive,–,inactive,4.83 µM (active) and 13.7 µM (active),–,60.8 µM (active) and 68.6 µM (active)
CC(C)(C)NCC(O)c1cc(Cl)c(N)c(C(F)(F)F)c1 (configuration not stated),inactive,inactive,inactive,inactive,inactive,–,inactive,–,inactive
COc1ccccc1N1CCNCC1,inactive,–,inactive,–,–,inactive,inactive,–,–
CC(C)[C@@H](C(=O)O[C@@H](C#N)c1cccc(Oc2ccccc2)c1)c1ccc(Cl)cc1,inactive,–,–,–,–,inactive,inactive,–,–
C[C@H](N)[C@H](O)c1ccc(O)c(O)c1,–,inactive,inactive,inactive,inactive,–,inactive,–,inactive
CC(Oc1cc(Cl)c(Cl)cc1Cl)C(=O)O (configuration not stated),–,inactive,inactive,inactive,inactive,inactive,inactive,–,–
O=C1c2ccccc2C(=O)N1SC(Cl)(Cl)Cl,–,24.5 µM [inconclusive] (active),21.6 µM (active) and inactive,inactive,–,–,3.02 µM (active) and 4.86 µM (active),2.4 µM (active) and 1.54 µM (active),–
